RORg inh: ROR gamma (mouse) transcription inhibition; Drosophila S2 Gal4-RORgamma UAS-luciferase reporter, 20 h; Potency, µM (top dose mostly 53.6 µM), inactives show top-dose activity change, negative = inhibition, actives largely listed as inhibitors; hit rate 5.4% among 310,000; AID 2551; also: % is scaled to controls: 0 for no effect and ±100 for the full control effect; nearly all actives have a fitted effect of over 60% in size
Target sequence (P51450 whole entry, looked up, the tested form may be a part): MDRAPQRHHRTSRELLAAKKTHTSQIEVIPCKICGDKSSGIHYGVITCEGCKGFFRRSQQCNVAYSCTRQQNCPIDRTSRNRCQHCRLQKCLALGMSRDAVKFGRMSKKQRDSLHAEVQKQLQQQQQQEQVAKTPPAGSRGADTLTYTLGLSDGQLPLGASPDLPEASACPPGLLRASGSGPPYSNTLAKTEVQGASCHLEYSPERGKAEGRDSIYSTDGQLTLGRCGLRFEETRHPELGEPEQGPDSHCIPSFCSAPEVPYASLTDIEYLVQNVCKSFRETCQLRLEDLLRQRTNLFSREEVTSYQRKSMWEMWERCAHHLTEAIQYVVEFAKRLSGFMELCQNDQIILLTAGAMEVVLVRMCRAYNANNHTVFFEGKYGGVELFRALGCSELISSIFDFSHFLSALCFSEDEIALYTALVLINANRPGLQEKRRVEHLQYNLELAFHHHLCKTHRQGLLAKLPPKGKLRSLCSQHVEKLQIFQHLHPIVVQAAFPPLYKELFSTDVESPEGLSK
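ROR gamma transcriptional activity was tracked as Gal4-UAS luciferase output in stably transfected Drosophila Schneider cells, with compound added 1 hr before 700 uM copper sulfate induction and a 20 hr ambient-temperature incubation.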
KB-3-1 tox: KB-3-1 parental cell cytotoxicity; KB-3-1 viability, CellTiter-Glo ATP luminescence, 72 h; Potency, µM (doses to about 46.1 µM), usual class: cytotoxic; hit rate 1.4% among 400,000; also: % is scaled to controls: 0 for no effect and ±100 for the full control effect; nearly all actives have a fitted effect of over 60% in size
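KB-3-1 cells, DMEM (no phenol red) + 10% FBS; compound by pin transfer, 72 h, 37 °C. Readout: CellTiter-Glo luminescence after 10 min. Data normalized, curve-fitted.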
SW480 rerep: induces DNA re-replication in SW480 colon adenocarcinoma cells; SW480 DNA re-replication, Hoechst DNA content imaging, 48 h; Potency, µM (highest dose often 46.1 µM), for the others: at the highest dose re-replication activation, hits mostly activators; hit rate 1.8% among 340,000; also: % of control where 0% means no effect; nearly all actives have a fitted effect of over 55% in size
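Cells (250 per well) received 23 nL compound or DMSO by pin tool and were kept 48 hr at 37 C, 5% CO2. Nuclei were then stained with Hoechst for 40 min and scanned for DNA content.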
MCF10A rereplic: inducers of DNA re-replication in MCF 10A breast cells; MCF 10A DNA re-replication, Hoechst nuclear intensity, 48 h; Potency, µM (doses to about 46.1 µM), without a hit: at the top dose activity, positive = re-replication, actives largely listed as activators; hit rate 2.9% among 350,000; AID 624296; also: % of control where 0% means no effect; nearly all actives have a fitted effect of over 50% in size
KB-V1 MDR tox: KB-V1 MDR subline cytotoxicity; KB-V1 MDR cells viability, CellTiter-Glo, 72 h; hit rate 3.4% among 400,000; Potency, µM (series often up to 46.1 µM), usual class: cytotoxic; also: % is scaled to controls: 0 for no effect and ±100 for the full control effect; nearly all actives have a fitted effect of over 60% in size
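Cells of the MDR subline KB-V1 are plated, dosed with compound at multiple concentrations, and incubated 72 h at 37 degrees C; CellTiter-Glo is then added and luminescence read after 10 min.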
Gal4-VP16 FLuc: inhibits Gal4-VP16 luciferase reporter, ROR gamma counter-screen; Drosophila S2 Gal4-VP16 UAS-luciferase, luminescence, 20 h; Potency, µM (highest dose often 53.6 µM), for the others: top-dose activity, negative = inhibition, actives largely listed as inhibitors; hit rate 3.5% among 310,000; AID 2546;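 also: Gal4-VP16 expression switched on by copper sulfate through the metallothionein promoter; % is scaled to controls: 0 for no effect and ±100 for the full control effect; nearly all actives have a fitted effect of over 50% in size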
Active calls of the source: *; i = inactive; ? = inconclusive; . = not tested or not shown; ! = a repeat was not active; [ ] = remark or other dose. Sampled rows, rich in hits. Any-hit rate of the full collection: about 10%. Calls follow the shape of the dose curve; as a rule, active = well fitted curve in the direction sought with a large enough effect; inconclusive = small, poorly fitted or top-dose-only effect, or another doubt; inactive = no such curve, though single readings can be large; an effect the other way counts as inactive or inconclusive. Potency is read from the fitted curve at half-maximal effect.

SMILES	RORg inh	KB-3-1 tox	SW480 rerep	MCF10A rereplic	KB-V1 MDR tox	Gal4-VP16 FLuc
Cc1n[nH]c(C)c1CCCOc1ccccc1	?	i	-2%	-17%	i	?
CC(C)(C)CC(=O)NC(=S)NCCc1ccccc1	7.1µM*	i	10µM*	?	i	10µM*
CC(C)C(C(=O)Nc1nccs1)c1ccc(Cl)cc1 (stereo not drawn)	14µM*	i	-2%	-2%	?	?
CCOC(=O)C(=O)N(C)c1c(CC)nc2c(OCc3cccc(OC)c3)cccn12	.	i	.	.	i	.
Cc1n[nH]c(C)c1N1C(=O)c2cccc3c(N4CCCCCC4)ccc(c23)C1=O	-2%	i	16%	?	21µM*	?
COCC(C)n1c(C)cc(C(=O)COC(=O)c2cc(=O)[nH]c3ccccc23)c1C (stereo not drawn)	.	i	-3%	7%	21µM*	.
CCOc1ccccc1NC(=O)Nc1cnccn1	5%	i	6%	-8%	6.5µM*	5%
N#Cc1c(Nc2ccccc2C(F)(F)F)s[nH]c1=O	14µM*	i	?	18µM*	i	11µM*
O=C(NC(=S)N1CCCCC1)c1cccnc1	0.71µM*	i	-8%	-1%	i	3.2µM*
CCCCC[C@]12Cc3ccccc3C(O1)C1=C(CC(C)(C)CC1=O)O2	-16%[10 µM]	.	.	.	.	-4%[10 µM]
Cc1cc(C)nc(NS(=O)(=O)c2ccc(NC(=O)c3nc(SC(C)C)ncc3Cl)cc2)n1	.	i	.	.	i	.
COc1ccc(CCNC(=O)c2cc3c(=O)n4ccccc4nc3n(CCCN3CCOCC3)c2=N)cc1	-13%	i	8.2µM*	?	i	-1%
Cc1nc(Nc2nc3ccccc3o2)nc2c1CCC2	2.8µM*	i	?	-125%[0.0737 µM]	i	6.3µM*
CCOC(=O)c1c(NC(=S)Nc2ccccc2)sc2c1CCCCC2	2.5µM*	i	-6%	-4%	i	4µM*
Cc1cccc(C(=O)NC(=S)NNC(=O)COc2c(C)cccc2C)c1	13µM*	i	-7%	?	i	?
CC(C)CN1CCc2nc(N3CCN(C)CC3)ncc2C1	.	i	.	.	i	.
COc1ccc(C(C#N)=C2C=CC(=NO)C=C2)cc1	?	?	?	23µM*	?	?
COCC(C)n1c(-c2ccc3c(c2)NC(=O)CO3)csc1=Nc1ccc(OC(F)F)cc1 (stereo not drawn)	?	9.2µM*!	?	3.3µM*	?	?
O=C(Nc1ccc(F)cc1)c1oc2ccccc2c1NC(=O)C1CCCC1	16%	i	-9%	9%	13µM*	1%
COc1ccccc1S(=O)(=O)N[C@@H]1CC[C@@H](CCn2cc(C3CC3)nn2)O[C@@H]1CO	.	i	.	.	i	.
CC1CCN(C(=O)c2ccc3c(c2)C(=O)c2ccccc2-3)CC1	.	i	.	.	i	.
COc1ccc(C(=O)Nc2cc3c(cc2N2CCCCC2)n(C)c(=O)n3C)cc1OC	3.5µM*	i	-39%	?	i	8%
CCOC(=O)C1CCCN(Cc2cn3c(-c4cccc(Br)c4)nnc3s2)C1 (stereo not drawn)	.	i	.	.	i	.
O=C(Nc1ccc([N+](=O)[O-])cc1)C1COc2ccccc2O1 (stereo not drawn)	9%	i	0%	?	?	28%
CC(C)C(=O)Nc1nnc2n1CCS2	.	i	.	.	i	.
SMILES	RORg inh	KB-3-1 tox	SW480 rerep	MCF10A rereplic	KB-V1 MDR tox	Gal4-VP16 FLuc
COc1cccc(/C=C2\SC(=S)N(CCCC(=O)NC3=NCCS3)C2=O)c1	0.56µM*	i	-14%	-1%	i	0.71µM*
Cc1ccc2nc(SCC(=O)Nc3ccc(F)c([N+](=O)[O-])c3)[nH]c2c1	-6%[10 µM]	i	-12%	?	21µM*	-18%
OCCN1CCN(CC(O)COC(c2ccc(F)cc2)c2ccc(F)cc2)CC1 (stereo not drawn)	-1%	i	16%	23µM*	i	-7%
COc1ccc(-c2csc(Nc3cccnc3)n2)cc1OC	-5%	i	0%	6%	?	5%
CCC(C)(C)C1CCC(=NNC(=S)Nc2ccccc2)CC1 (stereo not drawn)	11µM*	i	13%	4%	i	?
Cc1ccccc1S(=O)(=O)N1[C@@H](c2ccc(Cl)cc2)C(C(=O)O)=CC[C@H]1c1ccc(Cl)cc1	.	i	2%	16µM*	i	.
Nc1c(C(=O)Nc2ccccc2Br)sc2nc(-c3cccs3)ccc12	.	i	.	.	i	.
CCOC(=O)c1ccc(N2C(=O)[C@@H](c3ccccc3)[C@H]2c2ccccc2)cc1	.	i	-1%	?	i	.
CC(C)COc1ccccc1C1CC(=O)Nc2cc3c(cc21)OCO3 (stereo not drawn)	.	6.5µM*	.	.	?	.
Cc1cc(O)c2c(c1O)C(=O)[C@]13C(=C2O)C(=O)[C@@H]2[C@@H](O)[C@H]1[C@@H]1[C@H](O)[C@H]3C(=O)C3=C(O)c4c(O)cc(C)c(O)c4C(=O)[C@]312	.	1.2µM*	5%	-55%	i	.
COc1ccc(OC)c(NC(=O)c2c(NCc3ccc(C)o3)sc3c2CCC(C)C3)c1 (stereo not drawn)	.	i	.	.	i	.
COc1ccc(NC(=O)C2c3ccccc3OCC(=O)N2CCc2ccccc2)cc1 (stereo not drawn)	.	i	.	.	i	.
Cc1cc(/C=C2/NC(=O)NC2=O)c(C)n1-c1sc2c(c1C#N)CCCC2	11µM*	i	0%	?	i	0%
COc1ccc(CCn2c(=N)c(C(=O)NCc3ccco3)cc3c(=O)n4ccccc4nc32)cc1OC	.	i	-1%	5%	i	.
c1ccc(-n2cnc3cc(NCc4ccco4)ccc32)cc1	-41%	23µM*	?	?	?	4%
S=C(NCc1ccco1)N1CCN(c2cccc(Cl)c2)CC1	?	i	-9%	-1%	i	10%
S=c1[nH]nc(CSc2nc3ccccc3s2)o1	14µM*	i	9%	-1%	i	?
COc1cc2c(cc1NC(=O)c1cccc(Br)c1)CCCC2	24%	i	10%	14%	i	-3%
Cc1cc(/C=N/Nc2ncnc(N)c2[N+](=O)[O-])c(C)n1-c1ccccc1	6.3µM*	i	-1%	6%	?	6.3µM*
COC(=O)C1=C(C)NC(C)=C(C(=O)OC)C1c1ccc(OC(=O)c2oc3ccccc3c2C)c(OC)c1	3%	i	0.52µM*	11%	i	10%

Source: PubChem
